Results: PubChem BioAssay
Calls of active or inactive are those of the source.

Tests used:
[1] = E. coli DRC41 culture turbidity changes, primary screen, E. coli filamentation inducer project, strain DRC41, OD650, 48 h (AID 1152);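 note: E. coli MC1000 strain DRC41 lacking acrAB efflux pump and sulA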; conditions: E. coli DRC41 (acrAB sulA), higher = more signal, called active from +8 up or from −8 down
[2] = small-molecule binders of probe aLefty1, primary screen, biochemical, small-molecule microarray, 635/667 nm fluorescence (AID 1153); conditions: higher = more signal;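 note: score merges spot fluorescence with signal-to-noise ratio from the scanned slide images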
[3] = PSAC antagonists in infected red cells, primary screen, cell-based, P. falciparum Indochina, OD700, 1 h (AID 1154); conditions: P. falciparum Indochina infected RBC osmotic lysis, higher = more signal, called active from +8 up or from −8 down
[4] = PSAC antagonists in infected red cells, primary screen, cell-based, P. falciparum Indochina, OD700, 2 h (AID 1155);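 note: lysis reports solute entry through the parasite surface anion channel PSAC; channel blockers reduce lysis of infected cells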; conditions: P. falciparum Indochina infected erythrocytes, osmotic lysis OD700; higher = more signal, called active from +8 up or from −8 down
[5] = osmotic lysis modulators in infected erythrocytes, primary screen, PSAC antagonist project, cell-based, P. falciparum Indochina, OD700, 3 h (AID 1156); conditions: higher = more signal, called active from +8 up or from −8 down
[6] = PSAC antagonists in infected red cells, primary screen, cell-based, P. falciparum Indochina, OD700, 18 h (AID 1157); conditions: P. falciparum Indochina infected erythrocytes, osmotic lysis OD700, 18 h; higher = more signal, called active from +8 up or from −8 down
[7] = modulators of S6 phosphorylation in cells, primary screen, cell-based, A549, cytoblot, luminescence, serum-stimulated (AID 1158); conditions: A549 phospho-S6 cytoblot, 5 h, higher = more signal;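 note: serum-stimulated A549 lung adenocarcinoma cells; signal is phosphorylated S6 detected by cytoblot immunostaining with HRP secondary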
[8] = molecular target: NADPH oxidase 2 (Homo sapiens) (UniProt P04839); test: NOX2-dependent H2O2 signal modulators, primary screen, NOX inhibitor project, cell-based, HEK293-NOX2, PMA-stimulated, Amplex Red fluorescence (AID 1159); conditions: 45 min, higher = more signal, called active from +8 up or from −8 down; note: test concentration not given here
[9] = molecular target: NADPH oxidase 4 (Homo sapiens) (UniProt Q9NPH5); test: NOX4-dependent H2O2 signal modulators, primary screen, NOX inhibitor project, cell-based, HEK293-NOX4, tetracycline-induced, Amplex Red fluorescence (AID 1160); conditions: 45 min, higher = more signal, called active from +8 up or from −8 down
[10] = molecular target: NADPH oxidase 5 (Homo sapiens) (UniProt Q96PH1); test: NOX5-dependent H2O2 signal modulators, primary screen, NOX inhibitor project, cell-based, HEK293-NOX5, Amplex Red fluorescence (AID 1161); conditions: HEK293-NOX5, ionomycin, 45 min, higher = more signal
Sequence of NADPH oxidase 5 (Homo sapiens) (Q96PH1 whole entry, looked up): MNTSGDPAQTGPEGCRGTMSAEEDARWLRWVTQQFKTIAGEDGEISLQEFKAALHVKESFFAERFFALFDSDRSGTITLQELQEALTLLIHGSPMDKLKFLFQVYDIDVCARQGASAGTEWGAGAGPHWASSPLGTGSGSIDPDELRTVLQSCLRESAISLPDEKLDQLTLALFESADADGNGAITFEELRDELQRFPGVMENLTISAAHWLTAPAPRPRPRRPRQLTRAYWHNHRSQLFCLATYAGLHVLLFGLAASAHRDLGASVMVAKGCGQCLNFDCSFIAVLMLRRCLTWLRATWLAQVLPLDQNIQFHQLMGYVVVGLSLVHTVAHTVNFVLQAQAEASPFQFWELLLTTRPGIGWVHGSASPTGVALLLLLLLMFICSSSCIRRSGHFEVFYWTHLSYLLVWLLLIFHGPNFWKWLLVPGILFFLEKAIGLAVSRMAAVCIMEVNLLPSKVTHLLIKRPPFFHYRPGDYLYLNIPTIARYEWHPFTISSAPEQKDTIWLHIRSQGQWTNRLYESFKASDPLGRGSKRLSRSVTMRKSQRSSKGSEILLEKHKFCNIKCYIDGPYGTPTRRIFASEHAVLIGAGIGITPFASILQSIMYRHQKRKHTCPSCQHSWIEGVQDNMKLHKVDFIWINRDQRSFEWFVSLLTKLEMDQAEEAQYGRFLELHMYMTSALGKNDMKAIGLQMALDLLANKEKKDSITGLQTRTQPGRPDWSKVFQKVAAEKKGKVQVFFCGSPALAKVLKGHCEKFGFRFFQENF

Sequence of NADPH oxidase 2 (Homo sapiens) (P04839 whole entry, looked up): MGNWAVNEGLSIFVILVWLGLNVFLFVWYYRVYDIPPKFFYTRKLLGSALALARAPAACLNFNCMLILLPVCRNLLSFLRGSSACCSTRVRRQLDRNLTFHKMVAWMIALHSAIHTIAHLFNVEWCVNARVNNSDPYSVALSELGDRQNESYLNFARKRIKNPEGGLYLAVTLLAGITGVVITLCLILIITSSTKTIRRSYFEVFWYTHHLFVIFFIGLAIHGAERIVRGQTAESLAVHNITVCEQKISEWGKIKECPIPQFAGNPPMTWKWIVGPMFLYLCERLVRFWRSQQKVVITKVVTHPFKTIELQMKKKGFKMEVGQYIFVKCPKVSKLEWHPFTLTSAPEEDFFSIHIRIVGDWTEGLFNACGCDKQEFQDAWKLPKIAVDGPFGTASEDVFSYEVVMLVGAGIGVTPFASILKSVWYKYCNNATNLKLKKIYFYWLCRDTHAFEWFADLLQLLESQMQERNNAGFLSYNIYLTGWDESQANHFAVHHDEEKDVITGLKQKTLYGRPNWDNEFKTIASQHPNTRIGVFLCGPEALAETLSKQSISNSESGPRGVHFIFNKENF
Sequence of NADPH oxidase 4 (Homo sapiens) (Q9NPH5 whole entry, looked up): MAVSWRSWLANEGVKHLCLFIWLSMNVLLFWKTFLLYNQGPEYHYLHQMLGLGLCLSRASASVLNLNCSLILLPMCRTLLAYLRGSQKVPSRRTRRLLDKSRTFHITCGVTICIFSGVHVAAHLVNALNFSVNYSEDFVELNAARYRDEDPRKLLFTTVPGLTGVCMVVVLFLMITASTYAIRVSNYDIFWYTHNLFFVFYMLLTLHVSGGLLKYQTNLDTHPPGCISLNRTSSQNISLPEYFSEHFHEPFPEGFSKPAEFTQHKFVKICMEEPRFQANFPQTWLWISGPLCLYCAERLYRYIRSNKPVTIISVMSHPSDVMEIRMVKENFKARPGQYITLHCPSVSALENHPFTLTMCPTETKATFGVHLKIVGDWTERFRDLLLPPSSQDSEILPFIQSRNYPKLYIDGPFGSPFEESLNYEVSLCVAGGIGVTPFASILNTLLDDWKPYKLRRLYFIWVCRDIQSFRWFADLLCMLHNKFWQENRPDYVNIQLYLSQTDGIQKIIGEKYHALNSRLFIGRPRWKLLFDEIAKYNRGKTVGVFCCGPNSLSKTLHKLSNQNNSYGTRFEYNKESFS

Row | Structure (SMILES) | z-score [1] | composite z-score [2] | z-score [3] | z-score [4] | z-score [5] | z-score [6] | z-score [7] | z-score [8] | z-score [9] | z-score [10]
1 | CCOC(=O)[C@H](CC(C)C)NC(=O)CCC1CC(OC(=O)NCc2cccc3ccccc23)CC2(CCCC(COC(=O)NCCc3ccccc3OC)O2)O1 (stereo not given in full) | -0.596 (inactive) | -0.147 | -1.28 (inactive) | -0.0901 (inactive) | -0.868 (inactive) | 0.298 (inactive) | 0.0059 | 0.527 (inactive) | 0.69 (inactive) | 1.02
2 | N#Cc1ccc(NN2C(C(O)c3cc(C(F)(F)F)cc(C(F)(F)F)c3)C=CC3C(=O)N(c4ccccc4)C(=O)C32)cc1 (stereo not given) | -1.54 (inactive) | 0.0971 | 4.78 (inactive) | 2.32 (inactive) | -3.13 (inactive) | 1.54 (inactive) | -1.07 | -1.19 (inactive) | -3.23 (inactive) | -1.4
3 | C=CC[C@]1(C(=O)NCc2ccccc2)N=C(c2ccc(OCCCO)cc2)O[C@H]1c1ccccc1 | -0.0491 (inactive) | 0.398 | 14.6 (active) | 1.83 (inactive) | 0.668 (inactive) | 1.26 (inactive) | -0.0429 | -2.86 (inactive) | -0.495 (inactive) | -1.96
4 | O=C1[C@H]2[C@H]3[C@H](O)[C@H](O)CC(=NO[C@@H]4O[C@H](CO)[C@@H](O)[C@H](O)[C@H]4O)[C@@H]3CC[C@H]2C(=O)N1Cc1ccc2c(c1)OCO2 | -0.161 (inactive) | -0.0016 | 5.54 (inactive) | 0.373 (inactive) | 1.3 (inactive) | 0.404 (inactive) | 0.117 | -0.486 (inactive) | 0.295 (inactive) | -0.163
5 | O=C1[C@H]2[C@H]3[C@H](O)[C@H](O)CC(=NO[C@@H]4O[C@H](CO)[C@@H](O)[C@H](O)[C@H]4O)[C@@H]3CC[C@H]2C(=O)N1c1ccc(F)cc1F | 0.178 (inactive) | -0.0145 | -0.219 (inactive) | 0.363 (inactive) | -0.444 (inactive) | 0.205 (inactive) | -0.709 | 0.455 (inactive) | 0.199 (inactive) | -0.606
6 | C#CCCCON=C1C[C@@H](O)[C@@H](O)[C@@H]2[C@@H]3C(=O)N([C@@H](C)c4ccccc4)C(=O)[C@@H]3CC[C@H]12 | -1.08 (inactive) | 0.75 | 0.553 (inactive) | -0.645 (inactive) | -0.318 (inactive) | -2.13 (inactive) | -0.235 | -0.599 (inactive) | -1.21 (inactive) | 0.579
7 | C[C@H]1Cc2c(-c3ccccc3)nc3c(c2CO1)CN(CCOc1ccccc1)CC3 | 0.503 (inactive) | -0.199 | 1.65 (inactive) | 0.407 (inactive) | 0.301 (inactive) | 0.0748 (inactive) | 0.426 | 0.17 (inactive) | -0.0187 (inactive) | -0.605
8 | CCCCCN1CC=CC23O[C@@H]4C=CCOC(=O)[C@@H]4[C@H]2C(=O)N(C(CO)C(C)C)[C@@H]3C1=O (stereo not given in full) | 0.374 (inactive) | -0.0479 | 0.901 (inactive) | 0.661 (inactive) | 0.445 (inactive) | 0.307 (inactive) | -0.0997 | 0.965 (inactive) | 0.694 (inactive) | 1.24
9 | COC(=O)C1=CCC(c2cccc(Cl)c2)O1 (stereo not given) | -0.367 (inactive) | -0.0111 | 11.4 (active) | -0.39 (inactive) | 0.784 (inactive) | -0.963 (inactive) | 0.61 | -3.94 (inactive) | -1.6 (inactive) | -4.15
10 | CCOC(=O)C[C@H]1[C@H](OC(=O)c2cc3ccccc3oc2=O)[C@@H](NC(=O)c2ccc3ccccc3n2)c2cc(OCCCO)ccc2N1C(=O)c1ccccc1 | 0.571 (inactive) | 0.0793 | 1.31 (inactive) | -0.639 (inactive) | 0.628 (inactive) | -1.83 (inactive) | 0.63 | -0.253 (inactive) | -0.654 (inactive) | 0.86
11 | CCN1C(=O)[C@H]2[C@H]3[C@H](O)[C@H](O)CC(=NOC(C)CN4CCCCc5nc(C)c(C)cc54)[C@@H]3CC[C@H]2C1=O (stereo not given in full) | 0.803 (inactive) | -0.106 | 0.29 (inactive) | 0.15 (inactive) | 0.363 (inactive) | 0.317 (inactive) | -0.518 | -0.588 (inactive) | -0.245 (inactive) | -0.239
12 | O=C1[C@H]2[C@H]3[C@H](O)[C@H](O)CC(=NOCc4ccccc4)[C@@H]3CC[C@H]2C(=O)N1C1CCCCC1 | -0.501 (inactive) | 0.056 | 2.79 (inactive) | 0.322 (inactive) | 0.28 (inactive) | 0.352 (inactive) | -0.206 | 1.56 (inactive) | 0.568 (inactive) | -0.818
